Source: PubChem (National Center for Advancing Translational Sciences (NCATS))
Hits are enriched below; roughly 11% of the tested compounds scored in any of these assays.
ALOX12 inhib = inhibitors of human 12-lipoxygenase (ALOX12). AID 1452. purified 12-hLO, xylenol orange hydroperoxide absorbance. 150,000 compounds, 0.12% hits. Potency, µM (highest dose often 57.1 µM), for inactives: at the top dose activity change, negative = inhibition, usual class: inhibitors. P18054; further: potency means the concentration at half of the fitted maximal effect; nearly all actives have a fitted effect of over 55% in size
Target sequence (P18054 whole entry, looked up): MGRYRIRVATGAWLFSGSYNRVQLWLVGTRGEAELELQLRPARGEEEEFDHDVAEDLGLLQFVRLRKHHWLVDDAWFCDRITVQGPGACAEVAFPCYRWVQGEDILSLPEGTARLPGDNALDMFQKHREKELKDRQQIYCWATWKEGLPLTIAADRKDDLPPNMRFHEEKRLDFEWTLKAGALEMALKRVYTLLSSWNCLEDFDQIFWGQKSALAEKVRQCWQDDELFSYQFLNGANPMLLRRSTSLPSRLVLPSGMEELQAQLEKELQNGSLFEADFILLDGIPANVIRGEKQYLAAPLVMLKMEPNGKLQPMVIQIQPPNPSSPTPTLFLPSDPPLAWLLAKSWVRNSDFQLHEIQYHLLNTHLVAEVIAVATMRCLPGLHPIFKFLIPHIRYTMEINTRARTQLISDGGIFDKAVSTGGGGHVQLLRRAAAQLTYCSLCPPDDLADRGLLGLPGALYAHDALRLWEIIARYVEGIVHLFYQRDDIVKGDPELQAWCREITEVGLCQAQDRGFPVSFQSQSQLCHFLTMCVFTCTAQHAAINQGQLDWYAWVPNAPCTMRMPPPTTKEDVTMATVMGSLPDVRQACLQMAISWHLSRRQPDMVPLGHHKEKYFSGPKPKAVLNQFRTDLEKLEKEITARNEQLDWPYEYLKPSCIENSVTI
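Xylenol orange chromogenic assay: hydroperoxide from 12hLO oxidises Fe(II), giving red-shifted Fe(III)-XO absorbance. Conditions: 150 nM enzyme, 40 uM arachidonic acid, 25 mM Hepes pH 7.0, 0.01% Triton X-100, 30 min, room temperature.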
HPGD block = blocks human HPGD enzyme activity; 150,000 compounds, 4.3% hits; purified HPGD, NADH fluorescence kinetic, PGE2 substrate; Potency, µM, for the others: top-dose activity change, negative = inhibition, usual class: inhibitors; AID 894; active means well fitted inhibition curve with a large enough effect, not every such curve was filed as active; inconclusive means small, poorly fitted or top-dose-only effect, or another doubt; inactive means no such curve, though single readings can be large or run the other way; further: potency means the concentration at half of the fitted maximal effect
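NADH formation kinetics: reaction with 30 uM PGE2 and 1 mM NAD+ (final), 20 nM enzyme, Tris-HCl pH 8 with Tween 20, after 15 min compound preincubation at room temperature. Fluorescence change, last versus first of five reads.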
IMPase Li inh = IMPase inhibition in cells with lithium potentiation; CHO-M1 cells, IP1 TR-FRET (IP-One), carbachol + lithium; 210,000 compounds, 0.35% hits; AID 1457; Potency, µM (top dose mostly 59.4 µM), for the others: at the top dose activity, negative = IMPase inhibition, usual class: inhibitors;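 further: IP1 builds up when IMPase is blocked and the TR-FRET signal falls; potency means the concentration at half of the fitted maximal effect; plate controls were basal vehicle for no effect and high inhibitor control for full effect; nearly all actives have a fitted effect of over 50% in size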
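CHO cells stably expressing M1 receptor (2000/well, cultured 16–30 h) treated 30 min at 37C with compound plus low lithium. Cytosolic IP1 by TR-FRET (665/620 ratio and 620 channel) after 10 min lysis; AC50 by Hill fit.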
IMPase inh = IMPase inhibition in cells; CHO-M1 cells, IP1 accumulation, HTRF TR-FRET ratio; inhibition (IP1 accumulation), % at 46.1 µM; 120,000 tested, under 10 active; active means well fitted curve in the direction sought with a large enough effect in the signal ratio, not every such curve was filed as active; inconclusive means small, poorly fitted or top-dose-only effect, or a change in a side signal; inactive means no such curve, though single readings can be large or run the other way; the % refers to the signal ratio;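 further: cells stimulated with carbachol in lithium chloride buffer; plate controls were DMSO basal wells for no effect and reference inhibitor wells for full effect; higher means more IMPase inhibition seen as more IP1 and lower FRET ratio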
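Seeded CHO-M1 cells were dosed with compound at up to 46 uM, stimulated with carbachol for 30 min, then lysed in IP-One detection reagents. Higher IP1 lowers the TR-FRET signal.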
PNC assembly inh = inhibitors of perinucleolar compartment assembly; PC3M PTB-GFP, PNC prevalence imaging, 16 h; hits give low values; activity change (PNC), negative = inhibition, % at 10 µM; 140,000 compounds, 3.1% hits; AID 2417;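 active means readout at or below -70, meaning at least 70% loss of cells showing the perinucleolar compartment, a nuclear body marking cancer cells; inconclusive means readout between -30 and a set limit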;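 further: plate controls were DMSO wells for no effect and camptothecin positive control wells for full effect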
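Compounds are pinned in duplicate onto adhered PC3M cells stably expressing GFP-tagged PTB and incubated 16 h at 37 C. Cells are then fixed, nuclei stained with Hoechst, and PNC-positive cells counted.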
ALDH1A1 block = ALDH1A1 (human) enzyme inhibition; P00352; Purified ALDH1A1, NADH fluorescence, propionaldehyde substrate; Potency, µM (titrated, usually from 75.3 µM), for inactives: at the highest dose activity, negative = inhibition, usual class: inhibitors; 220,000 compounds, 7.3% hits; active means well fitted inhibition curve with a large enough effect, not every such curve was filed as active; inconclusive means small, poorly fitted or top-dose-only effect, or another doubt; inactive means no such curve, though single readings can be large or run the other way;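 further: potency means the concentration at half of the fitted maximal effect; plate controls were no enzyme wells and a reference inhibitor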
* marks the source's active call; other numbers are inactive results; ? = inconclusive; . = no result shown; [ ] = remark or other dose. Unless noted, the call rests on the fitted dose curve; in most records, active means well fitted curve in the direction sought with a large enough effect; inconclusive means small, poorly fitted or top-dose-only effect, or another doubt; inactive means no such curve, though single readings can be large; an effect the other way counts as inactive or inconclusive. Unless noted, on the % scale 0 is the no-effect control and ±100 the full control effect.

SMILES	ALOX12 inhib	HPGD block	IMPase Li inh	IMPase inh	PNC assembly inh	ALDH1A1 block
O=C(CSc1nnnn1C1CCCCC1)N1CCc2ccccc21	-0.8%	-19.2%	21.0%[38.3 µM]	-1.2	-23.2	-1.4%
CC1CCC2C(=O)N3C(CCC(C)C3c3ccc(-c4ccco4)cc3)C(=O)N2C1c1ccc(-c2ccco2)cc1 (stereo not given)	.	.	.	.	.	3.16µM*
COc1ccc(NC(=O)CSc2c3c(nc4ccccc24)CCCC3)c(OC)c1	-1.4%	-6.8%	4.5%	.	-113.0*	-5.2%
CCOC(=O)CNC(=O)CSc1ncnc2c1cnn2-c1ccccc1	6.6%	-7.6%	15.8%	-8.3	13.9	-2.2%
C=CCN1C(=O)S/C(=C\c2ccc(N3CCOCC3)cc2C)C1=O	-6.5%	?	53.5%[38.3 µM]	8.9	3.7	0.891µM*
CC(=O)c1cnc2ncnn2c1C	-3.3%	-3.8%	2.6%	.	-113.4*	7.2%
COC(=O)NC1C=CCCC1C(C)=O (stereo not given)	1.0%	-3.6%	3.2%	.	.	-2.8%
O=C(NCc1ccco1)c1ccc(Oc2ccccc2)cc1	3.2%	28.2µM*	32.5%[38.3 µM]	-0.3	?	?
CCCCC[n+]1ccn(C2=C([O-])c3ccccc3C(=O)/C2=N\S(=O)(=O)c2ccccc2)c1	-1.2%	-11.2%	13.5%[38.3 µM]	13.3	94.7	5.01µM*
COc1ccccc1CN1C(=O)[C@@H]2C(CCC(N)=O)NC3(C(=O)Nc4c3ccc(Cl)c4C)[C@@H]2C1=O (stereo not given in full)	-4.8%	-8.3%	9.9%[38.3 µM]	2.0	48.9	0.224µM*
O=C(C1=C(O)C(=O)N(CCN2CCOCC2)C1c1ccccn1)c1cccs1 (stereo not given)	-12.3%	-5.0%	15.1%[38.3 µM]	4.4	30.4	18.9µM*
NNc1ccccc1C(F)(F)F	.	.	5.5%	.	.	17.8µM*
CN1CCN(C(=O)c2ccc3ccccc3c2)CC1	-2.0%	15.8µM*	14.8%[38.3 µM]	1.8	2.0	-3.4%
CN(C)CCCN=Cc1c(O)n(Cc2ccc3c(c2)OCO3)c(=O)c2ccccc12	.	.	-5.8%	.	.	12.4%
O=[N+]([O-])c1nn(-c2ccc3c(c2)OCCO3)n(O)c1=Nc1ccccc1	-1.2%	-3.4%	0.5%	.	?	11.2µM*
CSc1cccc(NC(=O)CN2C(=O)COc3ccc(Cl)cc32)c1	.	.	.	10.1	.	.
O=[N+]([O-])O[C@H]1CO[C@H]2[C@@H]1OC[C@H]2O	-1.6%[0.00818 µM]	-3.3%	-5.4%	.	.	8.9%
COc1cccc(Nc2ncc3nc(C)c(=O)n(C)c3n2)c1	.	.	?	.	.	2.6%
CCCCN1C(=O)/C(=C/C=C2/CC(C)(C)CN2C)SC1=S	-0.7%	-3.8%	8.6%	.	-25.0	6.31µM*
CCC(=O)NNc1ccc(Br)cc1	.	.	4.2%	.	.	-2.4%
COC(=O)NC(CC(C)=O)c1ccc(Cl)cc1 (stereo not given)	.	.	.	.	.	3.9%[13.5 µM]
O=C(Oc1ccccc1C(=O)Nc1ccccc1)c1ccccc1Br	0.6%	-1.1%	8.2%	.	-7.8	-10.4%
O=C(COc1ccccc1Br)NCc1ccco1	0.8%	25.1µM*	21.1%[38.3 µM]	12.8	-24.1	?
CC1CCCN(c2ccc(C(=O)NCc3ccccc3)cn2)C1 (stereo not given)	.	.	2.8%	.	.	?
CCC(=O)OCC(=O)[C@@]1(OC(=O)CC)[C@H](C)C[C@@H]2[C@H]3CCC4=CC(=O)C=C[C@]4(C)[C@]3(Cl)[C@@H](O)C[C@@]21C	-1.7%[25.6 µM]	4.4%	-1.8%	0.3[20.6 µM]	.	-13.8%[20.9 µM]
SMILES	ALOX12 inhib	HPGD block	IMPase Li inh	IMPase inh	PNC assembly inh	ALDH1A1 block
COc1ccc(Oc2ncc3nc(-c4cccs4)c(=O)n(CCC#N)c3n2)cc1	.	.	10.8%	.	.	-14.7%
Cc1ccc(C(=O)CSc2nnc(-c3ccccc3)n2-c2ccccc2)o1	-1.1%	-14.5%	7.1%	-4.3	42.8	-2.0%
O=C(O)c1ccc(N2C(=O)CC(SC(=Nc3ccccc3)Nc3ccccc3)C2=O)cc1 (stereo not given)	-0.8%	-9.7%	-3.9%	.	36.4	3.0%
COC(=O)[C@@]1(Cc2ccc(OC)cc2)[C@H]2c3cc(C(=O)N(C)C)n(CCF)c3C[C@H]2CN1C(=O)c1ccccc1	-6.2%	-2.2%	-3.7%	.	.	-2.8%
CC1=NN(c2ccc(C(=O)O)cc2)C(=O)/C1=C\c1ccc(OC(=O)c2cccs2)cc1	.	.	3.5%	.	.	2.24µM*
CC1(C)CC(=O)C(=CN2CCOCC2)C(=O)C1	.	.	2.9%	.	.	10µM*
CC(C)Oc1cccc(C(=O)NC(=S)Nc2cccc(NC(=O)c3ccccc3Cl)c2)c1	?	-10.1%	1.4%	.	-0.3	11.2µM*
COc1ccc(S(=O)(=O)Nc2ccc(S(=O)(=O)N(C)C)cc2)cc1[N+](=O)[O-]	1.7%	-7.7%	1.0%	.	-10.6	12.6µM*
CCCOc1ccc(/C(O)=C2\C(=O)C(=O)N(CCCOC)C23C(=O)N(C)c2ccccc23)cc1 (stereo not given)	11.8%	-14.9%	10µM*	?	-106.2*	-7.2%
Cc1cc(OCC(=O)Nc2sc3c(c2C#N)CCC(C)C3)ccc1Cl (stereo not given)	.	.	.	-1.5	.	.
NC1=NC(=O)CC(C(=O)NCc2ccccc2)S1 (stereo not given)	-1.5%	-2.4%	-0.8%[38.3 µM]	-6.2	-10.9	17.8µM*
CS(=O)(=O)c1ncc(Cl)c(C(=O)Nc2ccc(N3CCOCC3)cc2)n1	-1.4%	-28.0%	41.6%[38.3 µM]	7.5	-8.0	10µM*
CCc1ccc2[nH]c(=O)c(CN(Cc3nnnn3C3CCCC3)C3CCCCC3)cc2c1	-3.9%	-19.0%	6.6%[38.3 µM]	2.5	-1.0	14.1µM*
Cc1cc(C)c(S(=O)(=O)Nc2ccccc2C(=O)O)cc1C	1.3%	?	.	.	.	?
O=C1CC(N2CCC(c3nc4ccccc4o3)CC2)C(=O)N1c1ccc(Cl)c(C(F)(F)F)c1 (stereo not given)	-16.5%	20µM*	-6.1%[38.3 µM]	1.2	13.7	8.91µM*
COCCCn1c2nc3ccccc3nc2c2c(=O)n(-c3ccccc3OC)cnc21	1.0%	-19.5%	24.7%[38.3 µM]	-4.5	16.2	?
Cc1ccccc1CSCCNC(=S)Nc1ccccc1	.	.	3.7%	.	.	-9.8%
CC1=C(C(N)=O)C(c2ccc(F)cc2)n2nc(-c3ccc(N(C)C)cc3)nc2N1 (stereo not given)	.	.	.	3.4	.	.
CCN(CC)C(=O)C1CCN(c2ncnc3c2cnn3-c2ccc(C)cc2C)CC1	-2.1%	22.4µM*	11.9%[38.3 µM]	2.9	-24.0	10µM*
COCCSc1ncnc2c1oc1nc3c(cc12)COC(C)(C)C3	.	.	.	.	.	6.31µM*
COc1ccc(OC)c(NC(=O)c2cc3c(n(-c4ccc(Cl)cc4)c2=O)CC(C)(C)CC3=O)c1	.	.	.	-5.5	.	.
CN(C(=O)c1cc2sccc2n1C)C1CCCCC1	0.4%	17.8µM*	8.2%	0.1	20.6	?
